The list is not random: actives were taken first. Their share in the collection is about 4.7%.
TRHR PAM = allosteric enhancers of human TRH receptor; 0.66% of 360,000 active; P34981; TRHR cells, fluo-8 calcium fluorescence, EC20 TRH enhancement; enhancement, % at 2 µM; in the data active = enhancement above about 30%
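TRHR-expressing cells loaded with fluo-8 calcium dye were read kinetically (ex 480/em 530) during compound addition, then stimulated with an EC20 of TRH (10 nM final). Enhancement of the Gq-mediated intracellular calcium response was scored.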
D1 ag = activates the human D1 dopamine receptor; 1% of 360,000 active; P21728; HEK293 T-REx D1 cells, calcium flux, agonist mode; activation, % at 2 µM
Target sequence (P21728 whole entry, looked up): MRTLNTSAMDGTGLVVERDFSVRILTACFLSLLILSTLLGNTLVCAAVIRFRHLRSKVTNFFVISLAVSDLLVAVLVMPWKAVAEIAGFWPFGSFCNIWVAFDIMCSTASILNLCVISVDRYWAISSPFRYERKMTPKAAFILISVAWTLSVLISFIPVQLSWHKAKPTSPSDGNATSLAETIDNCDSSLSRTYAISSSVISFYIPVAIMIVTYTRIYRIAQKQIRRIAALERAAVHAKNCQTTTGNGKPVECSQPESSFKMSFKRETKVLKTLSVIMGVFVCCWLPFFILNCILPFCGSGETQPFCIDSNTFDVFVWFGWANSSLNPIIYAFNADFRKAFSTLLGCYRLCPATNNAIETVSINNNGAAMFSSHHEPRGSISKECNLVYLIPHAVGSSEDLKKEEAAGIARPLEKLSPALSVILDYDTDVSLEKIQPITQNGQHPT
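Tetracycline-induced HEK293 TREx D1 cells, force-coupled to calcium signalling, were dye-loaded with a no-wash calcium kit. Compound was pin-added after a 10 s baseline. Fluorescence was read kinetically at 1 cycle/s for 180 s, with calcium rises flagged as agonism.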
D1 antag = antagonists of human D1 dopamine receptor; P21728; HEK293 TREx D1 cells, calcium flux, dopamine EC80; hits give low values; activity change, negative = inhibition, % at 10 µM; 3.2% of 360,000 active; AID 504652; in the data active = activity change below about -30%
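Using tetracycline-induced force-coupled D1 Hek293 cells and a calcium dye, signals were followed for 180 s after compound, then for 180 s after EC80 dopamine, to detect inhibitors.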
D1 potentiator = potentiators of human D1 dopamine receptor; P21728; HEK293 TREx D1 cells, calcium flux, dopamine EC20 potentiation; potentiation, % at 10 µM; 0.036% of 360,000 active; AID 504651; in the data active = potentiation above about 30%
TRHR ag = activates the human TRH receptor; activation, % at 2 µM; AID 493084; 0.18% of 360,000 active; TRHR cells, calcium flux fluo-8, FDSS agonist mode; P34981
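TRHR-expressing cells, plated overnight in medium with 10% serum, were loaded with fluo-8 calcium dye at room temperature. After a 10 s baseline, library compound was pin-added and calcium release was recorded kinetically (ex 480/em 530) as agonist response.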
Hits are given with their value; – = inactive; · = no result shown. Rule as the data show it, unless noted: active = activation above about 30%; inactive = the rest.

SMILES	TRHR PAM	D1 ag	D1 antag	D1 potentiator	TRHR ag
Cc1ccc(NC(=O)Cn2nnc(C(=O)NCc3ccc4c(c3)OCO4)c2N)cc1Cl	–	–	–	–	–
Cc1ccc(-c2onc(C)c2C)cc1S(=O)(=O)NC1CCC(C)CC1 (stereo not given)	–	–	–	–	–
Cc1ccc(N2CC(NC(=O)Cc3ccc(F)cc3)CC2=O)cc1C (stereo not given)	–	–	·	–	–
CCc1noc(N)c1C(=O)Nc1ccc(Cl)cc1	–	–	–	–	–
Cc1ccc(S(=O)(=O)N2CCN(C(=O)COC(=O)CCOc3ccccc3C)CC2)cc1	–	–	-36.2	–	–
CCCCN(C)CCCNC(=O)Cn1ncc2c3ccccc3n(Cc3cccc(Cl)c3)c2c1=O	–	–	–	–	–
Cc1ccccc1-c1csc2ncnc(Sc3nnnn3C)c12	–	–	–	–	–
COc1ccc(N=CC2=C(O)CC(C)(C)CC2=O)cc1	38	–	–	–	–
CCOC(=O)c1cn(Cc2ccc(C)cc2)nn1	–	–	–	–	–
CC(C)CCn1c(SCc2ccc(F)cc2Cl)nc2ccsc2c1=O	–	–	–	–	–
CC(C)(C)OC(=O)N1CCC(c2c(C(=O)NCCN3CCC(Cc4ccccc4)CC3)cnn2-c2ccc(F)cc2)CC1	–	40.1	–	–	–
CCOc1ccc(NC(=O)CSc2nccn2-c2cccc(C)c2C)cc1	–	–	–	–	–
Cc1ccc(CSCCNC(=O)c2cccc([N+](=O)[O-])c2)cc1	–	–	-43	–	–
CCc1ccc(OCC(=O)NNC(=O)c2cc(S(=O)(=O)N3CCOCC3)ccc2N2CCCC2)cc1	–	–	–	–	–
CCCCCCC#Cc1cncc(C(=O)NNC(=O)Nc2cc(Cl)cc(Cl)c2)c1	–	–	–	–	–
Cc1cccc(N2C(=O)c3cccc4c(N(C)CCO)ccc(c34)C2=O)c1	–	200	–	–	–
O=C(NCc1cccc(Cl)c1)C(=O)Nc1ccc2nc3n(c(=O)c2c1)CCCCC3	–	–	–	–	–
CCCN1C(=O)/C(=C\C=C2/C=CN(CC)c3ccccc32)SC1=S	–	–	–	–	–
CCN(CC)S(=O)(=O)c1ccc2nc(NC(=O)c3ccc(Br)o3)sc2c1	–	–	–	–	–
COc1ccc(CN2C3CCCC2CC(NC(=O)/C=C/c2ccccc2)C3)cc1 (stereo not given)	–	77	-51	–	–
CC(=O)Nc1ccc(S(=O)(=O)NNC(=O)COc2ccc(Cl)cc2Cl)cc1	–	–	–	–	–
CNC(=O)c1c(NC(=O)c2ccc(S(=O)(=O)N3CCCc4ccccc43)cc2)sc2c1CCN(C)C2	34	–	-57	–	–
COc1ccc(C(=O)Nc2ccc(SC(F)F)cc2)cc1	–	46	–	–	–
CCOc1ccc(NC(=O)CSc2ncc3c(n2)-c2ccccc2N(C)S3(=O)=O)cc1	–	–	–	–	–
CCC(=O)N1CCc2cc(CNS(=O)(=O)c3ccccc3F)ccc21	–	–	–	–	–
SMILES	TRHR PAM	D1 ag	D1 antag	D1 potentiator	TRHR ag
COC(=O)CN1C(=S)N(c2ccc(F)cc2)C(=O)C1CC(=O)Nc1ccc(F)cc1 (stereo not given)	–	–	-51	–	–
COC(=O)c1ccc(-n2nnnc2SCC(=O)N2CCCCC2)cc1	–	–	-30.2	–	–
COc1ccc(CN2C(=O)C(C)Oc3ccccc32)cc1 (stereo not given)	–	–	-35.3	–	–
COC(=O)c1ccc(C(=O)OC)c(NC(=O)CSCc2ccc(Br)cc2)c1	–	33.0	-42.3	–	–
Cc1ccccc1CNC(=O)Cc1ccc(NC(=O)N2CCCCc3ccccc32)cc1	–	–	–	–	–
CC(=O)N1CCc2cc(Br)cc(S(=O)(=O)CCC(=O)N3CCN(c4cccc(C)c4C)CC3)c21	–	–	–	–	–
O=C(Nc1cccc(C(=O)O)c1)/C(=C\c1ccc2c(c1)OCO2)NC(=O)c1ccco1	33.4	–	–	–	–
O=C(COC(=O)c1cccc(OC(F)F)c1)NC(=O)NC1CCCCC1	–	43	–	–	–
